{"source": "PubChem BioAssay (EPA / NIEHS)", "note": "Activity calls are given as the source filed them. How the source made its calls: active means hit-call score of the fitted dose curve at least 0.9, where 1 is the maximum; inconclusive means response in the unintended direction; inactive means score below 0.9."}
{"tested_on": "SERPINA7 (gene 6906)", "test": "CCTE_GLTED_hTBG: CCTE's human Thyroxine-binding Globulin (TBG) Inhibition Assay, Great Lakes Toxicology and Ecology Division (GLTED) Lab (AID 2284343);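 further: active chemicals lower fluorescence versus DMSO baseline by displacing probe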", "method": "CCTE_GLTED_hTBG is a cell-free, single-readout assay designed to test the chemicals' ability to displace T4 from the human thyroxine-binding globulin (TBG) protein. TBG is incubated in presence of test chemical for 2 hours during which disrupting chemicals displace ANSA from the TBG protein. Results read fluorescence at 380 excitation and 475 emission.CCTE_GLTED_hTBG is the assay component measured from the CCTE_GLTED_hTBG assay. It is designed to make measurements of fluorescent polarization, using a form of binding reporter, as detected with Fluorescence signals by Fluorescence technology.Data from the assay component CCTE_GLTED_hTBG was analyzed at the assay endpoint CCTE_GLTED_hTBG in the positive analysis fitting direction relative to DMSO as the negative control and baseline of activity. Using a type of binding reporter, loss-of-signal activity can be used to understand a chemical's ability to displace T4 from thyroxine-binding globulin. To generalize the intended target to other relatable targets, this assay endpoint is annotated to the 'transporter' intended target family, where the subfamily is 'hormone carrier protein'.\nHuman transthyretin (TTR) assay, developed at Great Lakes Toxicology and Ecology Division (GLTED) within the EPA's Center for Computational Toxicology and Exposure (CCTE), is designed to test the chemicals' ability to displace T4 from the TTR protein. TTR (0.5uM) is incubated in presence of test chemical for 2 hours during which disrupting chemicals displace ANSA from the TTR protein. Results read fluorescence at 380 excitation and 475 emission."}
{"smiles": "CCCCCCCCCCCCOC(=O)c1cc(O)c(O)c(O)c1", "AC50": "4.45 µM (active)"}
{"smiles": "O=P(O)(O)CCC(F)(F)C(F)(F)C(F)(F)C(F)(F)C(F)(F)C(F)(F)C(F)(F)C(F)(F)F", "AC50": "95.6 µM (active)"}
{"smiles": "COc1cc([N+](=O)[O-])ccc1N", "AC50": "37 µM (active)"}
{"smiles": "O=C(CC(=O)C(F)(F)C(F)(F)C(F)(F)F)c1cccs1", "AC50": "14.1 µM (active)"}
{"smiles": "Cc1cc(Cc2cc(C)cc(C(C)(C)C)c2O)c(O)c(C(C)(C)C)c1", "AC50": "2.6 µM (active)"}
{"smiles": "Cc1[nH]nc2c1N=C(c1ccccc1Cl)c1cc([N+](=O)[O-])ccc1N2", "AC50": "0.482 µM (active)"}
{"smiles": "CCCCc1ccc2ccccc2c1S(=O)(=O)O", "AC50": "22 µM (active)"}
{"smiles": "CCCCCCCCCC=CCC1CC(=O)OC1=O", "note": "(stereo not given)", "AC50": "60.7 µM (active)"}
{"smiles": "O=C(c1ccccc1)c1ccccc1", "AC50": "40.2 µM (active)"}
{"smiles": "O=C(O)C(F)(F)OC(F)(F)C(F)(F)OC(F)(F)C(F)(F)OC(F)(F)C(F)(F)C(F)(F)C(F)(F)F", "AC50": "20.8 µM (active)"}
